Source: PubChem BioAssay
Sampled rows, rich in hits. Any-hit rate of the full collection: about 2.4%.
Rango-impB inh: inhibitors of Rango-importin beta complex formation. Q14974. Rango CFP/YFP FRET sensor + importin beta, 45 min. Potency, µM (series often up to 92.2 µM), inactives show at the top dose inhibition of complex formation. 340,000 compounds, 0.031% hits; calls by dose curve;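 further: 0% = DMSO wells and 100% = buffer wells lacking importin beta; nearly all actives have a fitted effect of over 15% in size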
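Inhibition scored from the CFP 486 nm/YFP 530 nm FRET ratio 45 min after adding 0.125 microM importin beta to 50 nM Rango biosensor preincubated 5 min with compound (room temperature, PBS with DTT, Tween-20, BSA). No-importin wells as positive control.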
ELG1 repair inh: blocks ELG1-dependent DNA repair in HEK293T cells. HEK293T ELG1-luciferase reporter, luminescence, 16 h; DNA damage induced by 5-fluorouridine. Potency, µM (doses to about 46.1 µM), inactives show at the highest dose activity change, negative = inhibition, most hits filed as inhibitors. 330,000 compounds, 2.3% hits; further: on the % scale 0 is the no-effect control and ±100 the full control effect; nearly all actives have a fitted effect of over 55% in size
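5-Fluorouridine DNA damage + compound/DMSO, 2,000 cells/well, 16 h, 37 °C/5% CO2. ONE-Glo, 30 min RT, luminescence. Readout = decrease in reporter signal.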
Rango release inh: inhibition of RanGTP-driven Rango-importin beta dissociation; 340,000 compounds, 0.071% hits; Potency, µM (highest dose often 46.1 µM), without a hit: top-dose activity change, negative = inhibition; Biochemical FRET Rango-importin beta, RanGTP-induced dissociation; calls by dose curve; further: % of control where 0% means no effect; nearly all actives have a fitted effect of over 45% in size
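Two FRET readings bracket the reaction: one 5 min after compound meets Rango–importin beta, another 45 min after RanGTP-RCC1 (0.6 uM Ran, 0.2 uM RCC1, 2 mM GTP) is added. Only the second defines inhibition.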
PKM2 act: activators of human pyruvate kinase M2 | P14618 | purified PKM2, Kinase-Glo ATP luminescence, activation; response scale: 0% is enzyme alone, no compound | Potency, µM (titrated, usually from 57.5 µM), for inactives: at the highest dose activation, usual class: activators | 260,000 compounds, 0.34% hits | AID 1631; further: on the % scale 0 is the no-effect control and ±100 the full control effect; nearly all actives have a fitted effect of over 55% in size
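Kinase-Glo luminescence reports ATP generated from ADP (0.1 mM) and PEP (0.5 mM) by purified hPK-M2 after 1 h at room temperature, pH 7.2 imidazole buffer; intermediate enzyme activity allows detecting inhibitors and activators.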
Tb PFK inh: blocks T. brucei phosphofructokinase | T. brucei PFK, ADP-Glo luminescence | Potency, µM (top dose mostly 57.5 µM), for the others: at the highest dose activity, negative = inhibition, hits mostly inhibitors | 330,000 compounds, 0.17% hits | AID 485367;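 further: 0% = uninhibited 1x PFK enzyme wells and -100% = no-enzyme wells; nearly all actives have a fitted effect of over 60% in size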
Target sequence (O15648 whole entry, looked up): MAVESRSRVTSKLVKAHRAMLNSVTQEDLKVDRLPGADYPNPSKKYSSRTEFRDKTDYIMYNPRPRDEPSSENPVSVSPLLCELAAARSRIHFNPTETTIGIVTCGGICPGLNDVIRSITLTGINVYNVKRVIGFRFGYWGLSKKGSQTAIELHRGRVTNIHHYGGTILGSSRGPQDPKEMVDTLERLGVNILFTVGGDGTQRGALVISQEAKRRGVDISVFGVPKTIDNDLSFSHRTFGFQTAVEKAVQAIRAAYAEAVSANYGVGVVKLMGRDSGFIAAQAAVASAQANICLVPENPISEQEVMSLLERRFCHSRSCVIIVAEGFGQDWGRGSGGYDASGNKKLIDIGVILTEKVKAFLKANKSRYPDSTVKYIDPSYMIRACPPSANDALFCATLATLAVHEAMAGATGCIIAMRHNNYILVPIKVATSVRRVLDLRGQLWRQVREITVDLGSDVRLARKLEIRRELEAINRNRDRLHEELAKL
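Compounds were pin-transferred as a titration series up to 57 uM into substrate buffer (0.5 mM F6P, 0.1 mM ATP, pH 8.0), then 1.25 nM PFK was added and reactions ran 45 min before ADP-Glo detection.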
Tb PGK inh: T. brucei PGK inhibition. PGK/GAPDH coupled, Kinase-Glo luminescence, 60 min. AID 602233. Potency, µM (top dose mostly 57.5 µM), inactives show top-dose activity change, negative = inhibition, actives largely listed as inhibitors. P07378. 380,000 compounds, 0.043% hits; further: on the % scale 0 is the no-effect control and ±100 the full control effect; nearly all actives have a fitted effect of over 60% in size
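Luminescent ATP detection (Kinase-Glo Plus) follows a 60-minute room-temperature incubation, with wells lacking PGK as controls. Buffer: 100 mM TEA (pH 7.6), 5 mM MgCl2, 0.01% Tween-20. Coupling enzyme GAPDH (100 nM final) supplies unstable 1,3-BPG in-well.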
An asterisk follows results filed as active; i = inactive; ? = inconclusive; nt = not tested or not shown. Unless noted, the call rests on the fitted dose curve; in most records, active means well fitted curve in the direction sought with a large enough effect; inconclusive means small, poorly fitted or top-dose-only effect, or another doubt; inactive means no such curve, though single readings can be large; an effect the other way counts as inactive or inconclusive. Potency means the concentration at half of the fitted maximal effect.

SMILES	Rango-impB inh	ELG1 repair inh	Rango release inh	PKM2 act	Tb PFK inh	Tb PGK inh
CC(C)(C)OC(=O)NCc1ccc(CNC(=O)c2[nH]cnc2C(=O)NCC(=O)OCc2ccccc2)cc1	0%	8.2µM*	7%	0%	-3%	9%
Cc1ccc(NC(=O)CSc2nnc(-c3n[nH]c4ccccc34)n2-c2ccccc2)c(C)c1	-4%	23µM*	-4%	-2%	4%	0%
C=CCn1c(N)c(C(=O)NCC2CCCO2)c2nc3ccccc3nc21 (stereo not drawn)	?	10µM*	?	14%	-3%	-12%
COc1ccc(-c2cc(C(=O)NC(C)c3ccccn3)c3ccccc3n2)cc1OC (stereo not drawn)	3%	16µM*	-2%	nt	0%	-5%
Cc1cccc(N2CCN(C(=O)c3cccc(S(=O)(=O)N4CCCCC4)c3)CC2)c1C	-2%	13µM*	-5%	nt	-6%	-9%
COc1ccc(NC(=O)c2cc(CC(C)C)nc3ccccc23)cc1	0%	23µM*	8%	-4%	0%	i
OCCNc1c2ccccc2nc2ccccc12	?	21µM*	?	-3%	-5%	3%
CCc1ccc(NC(=O)CSc2nccn2-c2ccc(F)cc2)cc1	nt	nt	nt	nt	nt	12%
CN(C(=O)CSc1n[nH]c(-c2cccs2)n1)C1CCS(=O)(=O)C1 (stereo not drawn)	3%	-2%	11%	nt	-4%	-1%
CC[C@]12c3[nH]c4cc(-c5ccco5)ccc4c3CCN1C(=O)[C@@H](CC(=O)NCCC1=CCCCC1)C[C@@H]2C(=O)N1CCN(C(=O)C2CC2)CC1	?	21µM*	-20%	nt	-8%	-1%
O=C1CCN(Cc2ccccc2)C=C1c1ccc(Cl)cc1	2%	5%	-8%	nt	3%	i
COc1ccc(NC(=O)c2ccc(N(C)S(C)(=O)=O)cc2)cc1OC	0%	23%	2%	-4%	1%	nt
CC1=CC2=NC(=O)/C(=C\c3cccn3CCOc3ccc(C)c(C)c3)C(=N)N2O1	?	18µM*	?	0%	0%	0%
Cc1ccc(Nc2c3c(nc4ccccc24)CCC3)cc1F	nt	nt	nt	nt	nt	8%
Cc1onc(-c2ccccc2)c1C(=O)OCCOc1ccc([N+](=O)[O-])cc1[N+](=O)[O-]	3%	15µM*	29%	nt	1%	-12%
FC(F)(F)c1nnc(Nc2ccc(Cl)cc2)s1	-2%	10µM*	?	1%	-6%	-7%
NC(=O)CSc1nc2scc(-c3ccc(Cl)cc3)c2c(=O)n1Cc1ccccc1	6%	16µM*	5%	3%	3%	-3%
COc1ccccc1N1CCN(C(=O)CSc2nc3ccccc3nc2N2CCCCC2)CC1	1%	16µM*	-14%	-20%	1%	0%
CCNc1nc(NCC)nc(OCCNS(=O)(=O)c2cc(C)ccc2C)n1	-5%	?	0%	13%	-6%	2%
CCCc1c(C(=O)NNc2ccccc2OC)cnn1-c1ccccc1	-2%	8%	0%	7%	-1%	-5%
Cc1cccc(NC(=O)COc2ccc(-c3nn(C)c(=O)c4ccccc34)cc2)c1	-2%	15µM*	?	3%	2%	-7%
CCOc1ccccc1/C=N/NC(=O)c1c(C)nc2ccc(Br)cn12	-3%	-11%	0%	nt	12%	-6%
CN(CC(=O)Nc1ccccc1Cl)C(=O)Cn1cnc2ccccc2c1=O	-2%	15%	0%	nt	0%	6%
